# Results reported in PubChem BioAssay AID2551 (National Center for Advancing Translational Sciences (NCATS), 2010).
# In all, about 310,000 compounds went through this assay and about 17,000 (5.5%) were called active. Where a call stands in place of a potency, no number is given. Inconclusive results (about 11%) are left out. This is one part of a sample in which actives are shown more often than they occur. Values without a mark were called inactive. Calls follow the shape of the dose curve; as a rule, active = well fitted inhibition curve with a large enough effect; inconclusive = small, poorly fitted or top-dose-only effect, or effect the other way; inactive = no such curve, though single readings can be large or run the other way.
# Target: Nuclear receptor ROR-gamma (Mus musculus) (UniProt P51450)
# Assay: qHTS for inhibitors of ROR gamma transcriptional activity; also: nearly all actives have a fitted effect of over 60% in size
# Details: Drosophila S2 Gal4-RORgamma UAS-luciferase reporter, 20 h; series mostly up to 53.6 µM
# Summary of the method: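 Drosophila Schneider cells stably carrying a metallothionein-driven Gal4 DBD–ROR gamma fusion and a UAS-Photinus luciferase reporter were exposed to compound for 1 hr, then induced with copper sulfate (700 uM final) for 20 hr at ambient temperature before luminescence reading.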
# Potency is read from the fitted curve at half-maximal effect.
# Sequence of Nuclear receptor ROR-gamma (Mus musculus) (P51450 whole entry, looked up): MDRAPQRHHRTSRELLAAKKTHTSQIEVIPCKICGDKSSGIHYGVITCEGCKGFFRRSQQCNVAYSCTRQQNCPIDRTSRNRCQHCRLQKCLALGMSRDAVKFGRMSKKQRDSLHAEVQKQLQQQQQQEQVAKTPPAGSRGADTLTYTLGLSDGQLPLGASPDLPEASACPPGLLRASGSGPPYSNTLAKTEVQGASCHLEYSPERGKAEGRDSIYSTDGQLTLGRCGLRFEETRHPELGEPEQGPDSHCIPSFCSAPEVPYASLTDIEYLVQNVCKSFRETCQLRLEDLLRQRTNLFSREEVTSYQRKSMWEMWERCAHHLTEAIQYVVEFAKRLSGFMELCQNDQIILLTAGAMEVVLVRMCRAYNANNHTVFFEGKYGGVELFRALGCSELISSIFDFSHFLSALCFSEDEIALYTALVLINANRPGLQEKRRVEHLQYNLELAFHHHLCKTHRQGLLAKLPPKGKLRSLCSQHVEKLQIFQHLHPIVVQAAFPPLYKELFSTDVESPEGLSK
Compound,Potency,"activity change, negative = inhibition"
Cc1onc(-c2ccccc2)c1C(=O)NNC(=S)NC(=O)c1ccc(F)cc1,3.98 µM (active),–
CC(=O)c1cc(CN2CCC(C(=O)Nc3cccc(-c4cscn4)c3)CC2)cs1,inactive,–
CC(=O)Nc1ccc(NC(=O)CN2C(=O)COc3ccc(S(=O)(=O)N4CCCCC4)cc32)cc1,inactive,–
O=C(COC(=O)Cc1ccc(F)cc1)Nc1cc(S(=O)(=O)N2CCOCC2)ccc1N1CCCC1,inactive,–
Cc1ccc(NC(=S)N2CCN(c3ncccn3)CC2)cc1C,12.6 µM (active),–
O=C(N/N=C1\CCSC1)c1cc(Cl)ccc1O,11.2 µM (active),–
CC(=O)c1ccc(N2CCN(C(=O)CCc3ccccc3)CC2)cc1,inactive,–
CC(C)c1nc2ccc(C(=O)O)cc2[nH]1,8.91 µM (active),–
O=C(NCc1ccncc1)NC12CC3CC(CC(C3)C1)C2,inactive,–
O=c1[nH][nH]c(=O)c2cc(N3CCCC3)ccc12,inactive,–
S=C(NCCCc1ccccc1)Nc1ccc(Br)cc1,8.91 µM (active),–
CC(=O)c1cccc(NC(=S)N2CCN(S(C)(=O)=O)CC2)c1,inactive,–
CC(=O)NCC(=O)NC1CCCc2c1cnn2-c1ccccc1F (centres undefined),inactive,–
COc1ccc(C(CNC(=O)COc2ccc([N+](=O)[O-])cc2)N2CCCCC2)cc1 (centres undefined),inactive,–
Cc1ccc(-c2n[nH]c(=S)n2/N=C/c2cc3c(cc2[N+](=O)[O-])OCO3)cc1,inactive,–
O=C(O)c1c(NC(=O)N2CCCC2)sc2c1CCCC2,inactive,–
COc1ccc(CNS(=O)(=O)c2ccc(-c3cnc(C4CC4)o3)cc2)cc1,inactive,–
O=[N+]([O-])c1ccc(N2CCSCC2)cc1O,inactive,–
COc1ccc(/C=C(\C#N)C(=O)ONC2=NCCCCC2)cc1,inactive,–
Cc1ccc(S(=O)(=O)N2CCC(C)CC2)cc1C(=O)NCc1ccccn1,inactive,–
Nc1cc(N)nc(SCc2ccc(Cl)cc2)n1,inactive,–
CCCc1ccc(OCC(=O)NNC(=S)NC(=O)c2ccco2)cc1,12.6 µM (active),–
Cc1ccc(-c2nc(CSCC(=O)NC3CCN(Cc4ccccc4)CC3)c(C)o2)cc1,inactive,–

Compound,Potency,"activity change, negative = inhibition"
CC(=O)c1ccc(N2CCN(CC(O)c3ccccc3)CC2)cc1 (centres undefined),inactive,–
COc1ccc(NC(=O)C2C3CCC(O3)C2C(=O)O)cc1OC (centres undefined),inactive,–
Cc1ccc2c(c1)c1ncn(Cc3ccc(F)cc3)c(=O)c1n2C,inactive,–
CCOC(=O)c1ccc(NC(=O)Cn2nnc(-c3ccc(C)cc3)n2)cc1,inactive,–
O=C(CNC(=O)c1cccnc1)N/N=C/c1cccnc1,inactive,–
COc1cc2[nH]c(=O)n(CCC(=O)NC3CCN(Cc4ccccc4)CC3)c(=O)c2cc1OC,inactive,–
Cn1ncc2c(N3CCCCC3)nc(NCCCO)nc21,inactive,–
CN(CC(=O)Nc1ccccc1C(F)(F)F)C(=O)Cc1ccccc1F,inactive,–
CCOC(=O)C1=C(c2ccc(OC)cc2)C(=O)c2ccccc2C1=O,6.31 µM (active),–
O=C1CCNCCN1[C@H](CO)Cc1ccccc1,inactive,–
CCCn1c(=S)[nH]c2ccc(C(F)(F)F)cc21,inactive,–
Cc1ccc(-c2ccc(/C=N/NC(=O)CN3CCOCC3)o2)cc1[N+](=O)[O-],inactive,–
Cc1ccc(-c2csc(NC(=O)c3cnccn3)n2)cc1C,2.24 µM (active),–
O=C(N/N=C/c1ccccn1)C12CC3CC(CC(C3)C1)C2,2.82 µM (active),–
Cn1c(=O)c2c(nc(NCCNC(=O)c3ccco3)n2Cc2ccccc2F)n(C)c1=O,inactive,–
COc1cc(/C=N\NC(=O)c2nonc2N)c(OC)cc1Br,inactive,–
Cc1cccc(NC(=O)C2CCCN(C(=O)NCc3ccccc3)C2)c1C (centres undefined),inactive,–
Cc1nc2ccccc2cc1O,inactive,–
Cc1nnc(NC(=O)/C=C/c2ccco2)s1,inactive,–
Cc1ccc(C(=O)O/N=C(\N)c2ccccn2)cc1Cl,–,35.7% [at 1.91 µM]
CC1(C)c2[nH]c3ccccc3c2C[C@H]2C(=O)N(N)CC(=O)N21,inactive,–
O=C(Nc1ccnc(-c2ccncc2)n1)c1cccs1,inactive,–
Cc1cccc(C(=O)O)c1,inactive,–

Compound,Potency,"activity change, negative = inhibition"
CCN(CC)c1ccc(C(=O)NNC(=O)CCc2nc3ccccc3c(=O)[nH]2)cc1,inactive,–
COc1ccc(CN2CCCC(N3CCc4ccccc4C3)C2)c(O)c1 (centres undefined),inactive,–
COC(=O)c1cc(Cl)c(NC(=O)c2ccco2)cc1OC,inactive,–
COC(=O)c1ccccc1NC(=O)CSc1nc2c(c(=O)[nH]1)CCC2,inactive,–
CC1(C)C2CCC1(CS(=O)(=O)NCCc1c[nH]c3ccccc13)C(=O)C2 (centres undefined),inactive,–
CCCc1nc2sc3c(c2c(=O)n1NC(=O)CCCl)CCCC3,inactive,–
COC(=O)c1ccccc1NC(=O)c1cncc(Br)c1,inactive,–
CC(CC(=O)N1CCN(c2ccccc2)CC1)S(=O)(=O)c1ccc2c(c1)NC(=O)CS2 (centres undefined),inactive,–
Cc1ccccc1N/C(SCc1ccc(Cl)cc1)=C(/C#N)C(N)=O,inactive,–
COc1ccc(C(=O)Nc2ccc(C(=O)NCC3CCCO3)cc2)c(OC)c1OC (centres undefined),inactive,–
COc1ccc(CCNC(=O)NS(=O)(=O)c2ccc(C)cc2)cc1OC,inactive,–
O=C1C=C(c2ccc(Cl)cc2)C(=O)N1Nc1ccccc1,7.08 µM (active),–
CC(=O)N1CCN(c2ccccc2NC(=S)NC(=O)c2cc3ccccc3o2)CC1,11.2 µM (active),–
O=C(Nc1ccc(NC(=O)c2ccco2)c(Cl)c1)c1cccc([N+](=O)[O-])c1,inactive,–
CCc1ccc(Oc2coc3cc(O)ccc3c2=O)cc1,inactive,–
Cc1cccc(Br)c1,inactive,–
Cc1ccccc1C(CC(=O)c1cccs1)C(C#N)C#N (centres undefined),1.58 µM (active),–
Cn1c(CCN2CCCC2)nc2cc(NS(=O)(=O)c3ccccc3)ccc21,inactive,–
CS(=O)(=O)N(CC(=O)N1CCN(Cc2ccccc2)CC1)c1ccc2c(c1)OCCO2,inactive,–
Cc1ccc(Cl)c(OCC(=O)N2CCc3ccccc3C2)c1,–,3.92% [at 1.91 µM]
Cc1cccc(N2CCN(C(=O)/C=C/c3ccco3)CC2)c1C,inactive,–
O=C(Nc1nnc(C2CC2)s1)c1cc(Cl)sc1Cl,11.2 µM (active),–
COCCCNC(=O)C1CC(=O)N(CCc2ccc(F)cc2)C1 (centres undefined),inactive,–
